D1 mod – allosteric modulators of human D1 dopamine receptor; P21728; HEK293 D1, CRE-luciferase, dopamine EC30 potentiation; actives deviate in either direction; B-score at 10 µM; actives 5.9% (n = 58,000);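 active means luminescence count or its row- and column-corrected plate score outside the 99.7% band of the plate's sample wells, on either side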
CYP2C9 inhib – human CYP2C9 inhibition. inhibition, % at 5 µM. AID 777. CYP2C9 Supersomes, luciferin-H conversion, luminescence. actives 20% (n = 96,000);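 active means blocking of liver enzyme CYP2C9 beyond about 50% at 5 µM, limit read from the data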
DAT uptake mod – changed human dopamine transporter uptake under cocaine IC80. LLC-PK1 hDAT cells, [14C]-dopamine uptake with cocaine IC80; actives deviate in either direction. AID 449768. B-score at 10 µM. Q01959. actives 1.3% (n = 110,000);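 active means Z score or B-score, a plate-position-corrected score, falls beyond the plate's 99.7% confidence bounds, in either direction; inactive means both scores lie inside the 99.7% bounds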;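 further: scored against the spread of the other compound wells on the same plate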
Target sequence (Q01959 whole entry, looked up): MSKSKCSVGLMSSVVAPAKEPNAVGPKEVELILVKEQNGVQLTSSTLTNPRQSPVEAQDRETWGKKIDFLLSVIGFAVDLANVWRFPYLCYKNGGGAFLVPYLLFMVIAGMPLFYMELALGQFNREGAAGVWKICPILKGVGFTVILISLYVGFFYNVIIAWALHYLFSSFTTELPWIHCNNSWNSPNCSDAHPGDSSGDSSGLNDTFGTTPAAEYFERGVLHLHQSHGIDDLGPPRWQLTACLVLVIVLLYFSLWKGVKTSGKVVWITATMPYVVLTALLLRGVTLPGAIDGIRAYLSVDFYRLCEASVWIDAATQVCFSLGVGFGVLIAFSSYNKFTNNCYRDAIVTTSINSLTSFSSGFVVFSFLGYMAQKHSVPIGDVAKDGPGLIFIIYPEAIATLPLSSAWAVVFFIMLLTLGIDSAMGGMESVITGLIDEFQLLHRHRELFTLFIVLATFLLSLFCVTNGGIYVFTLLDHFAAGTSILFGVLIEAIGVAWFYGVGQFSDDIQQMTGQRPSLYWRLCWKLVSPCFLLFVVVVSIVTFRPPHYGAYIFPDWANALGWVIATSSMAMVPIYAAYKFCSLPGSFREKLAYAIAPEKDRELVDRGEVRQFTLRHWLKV
CYP2C9 activ – activators of human CYP2C9 | activation factor at 5 µM | actives 1.4% (n = 96,000) | recombinant CYP2C9, luciferin-H conversion, luminescence; stronger effect = higher value; factor 1 = untreated enzyme, 0 = blocked;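 active means activation factor of 2 or more for CYP2C9 at a 5 µM dose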;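 further: 0 = sulfaphenazole-blocked wells and 1 = vehicle-only wells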
CYP2C19 inhib – blocks human cytochrome P450 2C19; P33261; actives 21% (n = 96,000); CYP2C19 Supersomes, luciferin-H EGE luminescence, 30 min; inhibition, % at 5 µM;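 active means CYP2C19 inhibition above a set limit at 5 µM in the primary screen, cut at about 50% in these data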;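 further: plate controls were negative control wells for no effect and 2.5 mM tranylcypromine positive control for full effect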
CYP2C19 activ – cytochrome P450 2C19 (human) activation; P33261; recombinant CYP2C19, luciferin-H EGE luminescence; stronger effect = higher value; 0 = fully inhibited enzyme, 1 = untreated enzyme; activation factor at 5 µM; 96,000 tested, under 10 active;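 active means activation factor of at least 2 at 5 µM in the primary screen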;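 further: 0 = wells with 2.5 mM tranylcypromine and 1 = vehicle-only wells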
An asterisk follows results filed as active. An excerpt weighted towards active compounds, which were near 28% of everything screened.

Results for Cc1ccc(OCC(=O)NC2=NCCS2)cc1 ?
CYP2C9 inhib: 6; DAT uptake mod: -0.74; CYP2C9 activ: 0.9; CYP2C19 inhib: 24; CYP2C19 activ: 0.8

How did O=C(Cc1ccccc1)N1CCc2ccccc21 do in these assays?
CYP2C9 inhib: 26; DAT uptake mod: 0.81; CYP2C9 activ: 0.7; CYP2C19 inhib: 82*; CYP2C19 activ: 0.2

Results for O=C(c1cccs1)N1CCc2c([nH]c3ccccc23)C1c1ccc(Cl)cc1 (configuration not stated) ?
CYP2C9 inhib: 51*; DAT uptake mod: -0.042; CYP2C9 activ: 0.5; CYP2C19 inhib: 23; CYP2C19 activ: 0.8

Results for CN1C(=O)/C(=C/c2ccccc2OCc2cccc(F)c2)NC1=S ?
CYP2C9 inhib: 65*; DAT uptake mod: -0.68; CYP2C9 activ: 0.3; CYP2C19 inhib: -2; CYP2C19 activ: 1

How did Cc1ccc(-n2c(CSc3nc(C)cc(C)n3)nnc2SCC(=O)NCc2ccco2)cc1 do in these assays?
D1 mod: 1.7; CYP2C9 inhib: 41; DAT uptake mod: -0.17; CYP2C9 activ: 0.6; CYP2C19 inhib: -1; CYP2C19 activ: 1

How did COCCn1c(=O)c2cc3c(=O)n(CCOC)c(=O)c3cc2c1=O do in these assays?
CYP2C9 inhib: 35; DAT uptake mod: 1.2; CYP2C9 activ: 0.7; CYP2C19 inhib: 27; CYP2C19 activ: 0.7

How did CCN(CC)c1ccc(C2N(C(=O)N3CCOCC3)CCN2S(=O)(=O)c2ccc(C)cc2)cc1 (configuration not stated) do in these assays?
CYP2C9 inhib: 44; DAT uptake mod: 0.0068; CYP2C9 activ: 0.6; CYP2C19 inhib: 26; CYP2C19 activ: 0.7

How did COc1ccc2nc(NS(=O)(=O)c3ccc(NC(C)=O)cc3)sc2c1 do in these assays?
D1 mod: -0.028; CYP2C9 inhib: 30; DAT uptake mod: -0.49; CYP2C9 activ: 0.7; CYP2C19 inhib: -12; CYP2C19 activ: 1.1

What do the screens show for `COc1ccc(CCN2C(=O)CC(NCc3ccc4c(c3)OCO4)C2=O)cc1OC` (configuration not stated)?
D1 mod: -0.5; CYP2C9 inhib: 20; DAT uptake mod: -0.057; CYP2C9 activ: 0.8; CYP2C19 inhib: 33; CYP2C19 activ: 0.7

How did Cc1cc(C)nc(Sc2ncnc3sc4c(c23)CCC4)n1 do in these assays?
DAT uptake mod: 1.2

Results for COc1ccc(C(=O)N2c3cc4c(cc3C(C)=CC2(C)C)OCO4)cc1 ?
D1 mod: 0.34; CYP2C9 inhib: 95*; DAT uptake mod: -0.56; CYP2C9 activ: 0; CYP2C19 inhib: 92*; CYP2C19 activ: 0.1

How did CCC(c1nnc(SCC(=O)Nc2ccc(C(=O)Nc3ccccc3OC)cc2)o1)N(C)C (configuration not stated) do in these assays?
CYP2C9 inhib: -57; DAT uptake mod: -0.17; CYP2C9 activ: 1.6; CYP2C19 inhib: 35; CYP2C19 activ: 0.6

Results for CC(=O)Nc1nonc1NC(=O)c1ccc(F)cc1 ?
CYP2C9 inhib: -5; DAT uptake mod: 0.67; CYP2C9 activ: 1; CYP2C19 inhib: 34; CYP2C19 activ: 0.7

Results for CC1CCN(C(=O)CSc2nc3ccccc3[nH]2)CC1 ?
D1 mod: -0.98; CYP2C9 inhib: 25; DAT uptake mod: 0.26; CYP2C9 activ: 0.8; CYP2C19 inhib: 74*; CYP2C19 activ: 0.3

What do the screens show for `N#Cc1ccc(Oc2cccnc2)cc1C#N`?
D1 mod: 1; CYP2C9 inhib: 2; CYP2C9 activ: 1; CYP2C19 inhib: 30; CYP2C19 activ: 0.7

What do the screens show for `O=C(CCCn1c(=S)[nH]c2cc3c(cc2c1=O)OCO3)N1CCN(c2ncccn2)CC1`?
D1 mod: 0.5; CYP2C9 inhib: 50*; DAT uptake mod: -0.6; CYP2C9 activ: 0.5; CYP2C19 inhib: 2; CYP2C19 activ: 1

How did CC(C)c1noc2ncc(C(=O)c3cc(Cl)cc(Cl)c3O)cc12 do in these assays?
CYP2C9 inhib: 100*; DAT uptake mod: -0.49; CYP2C9 activ: 0; CYP2C19 inhib: 81*; CYP2C19 activ: 0.2

Results for CC1CC(C)CN(c2ncc3c(n2)CC(c2ccc(Cl)cc2)CC3=O)C1 (configuration not stated) ?
D1 mod: 1.3; CYP2C9 inhib: 78*; DAT uptake mod: 0.65; CYP2C9 activ: 0.2; CYP2C19 inhib: 43; CYP2C19 activ: 0.6

What do the screens show for `Cc1ccc(C)n1NC(=O)c1ccc(Cl)cc1`?
CYP2C9 inhib: -8; DAT uptake mod: -0.65; CYP2C9 activ: 1.1; CYP2C19 inhib: -4; CYP2C19 activ: 1

How did COc1ccc(C(=O)NC2(C(F)(F)F)C(=O)N(Cc3ccco3)C3=C2C(=O)CC(C)(C)C3)cc1OC (configuration not stated) do in these assays?
CYP2C9 inhib: 3; DAT uptake mod: -0.24; CYP2C9 activ: 1; CYP2C19 inhib: 7; CYP2C19 activ: 0.9

How did CCOCC(=O)Nc1nc(-c2ccccc2)c(CC)s1 do in these assays?
CYP2C9 inhib: 31; DAT uptake mod: 1.3; CYP2C9 activ: 0.7; CYP2C19 inhib: -1; CYP2C19 activ: 1

Results for CCOC(=O)C1=C(C)NC(SCC(N)=O)=C(C#N)C1c1cccs1 (configuration not stated) ?
CYP2C9 inhib: 52*; DAT uptake mod: 2; CYP2C9 activ: 0.5; CYP2C19 inhib: 52*; CYP2C19 activ: 0.5

What do the screens show for `O=C(C1=C[C@H](c2coc3ccccc3c2=O)C[C@H](OCCCCO)O1)N1CCOCC1`?
DAT uptake mod: -0.55

Results for CC(Oc1ccccc1)C(=O)N1CCC2(CC1)Oc1ccc(F)cc1C(=O)C21CC(c2ccccc2)=NO1 (configuration not stated) ?
DAT uptake mod: -0.8

How did CCOC(=O)Cn1nnnc1CN(Cc1cccs1)Cc1cc2cc(C)cc(C)c2[nH]c1=O do in these assays?
CYP2C9 inhib: -30; CYP2C9 activ: 1.3; CYP2C19 inhib: 63*; CYP2C19 activ: 0.4

What do the screens show for `O=C(NCCC1=CCCCC1)C1CCN(S(=O)(=O)c2cccc3cccnc23)CC1`?
D1 mod: 1.5; CYP2C9 inhib: -4; DAT uptake mod: -0.57; CYP2C9 activ: 1; CYP2C19 inhib: 32; CYP2C19 activ: 0.7

Results for Cc1cc(NC(=O)CSc2nnc(-c3ccncc3)n2N)ccc1Br ?
D1 mod: 0.0089; CYP2C9 inhib: 87*; DAT uptake mod: -0.21; CYP2C9 activ: 0.1; CYP2C19 inhib: 48; CYP2C19 activ: 0.5

What do the screens show for `CC(=O)c1ccc(NS(=O)(=O)c2ccccc2)cc1`?
D1 mod: -0.054; CYP2C9 inhib: 79*; DAT uptake mod: -0.33; CYP2C9 activ: 0.2; CYP2C19 inhib: 61*; CYP2C19 activ: 0.4

Source: PubChem (several laboratories)
